The structures appear in SMILES notation. Results filed as inconclusive are left out. A call without a number means that no potency is given here. Values without a mark were called inactive. Calls of active or inactive are those of the source. Calls come from the whole dose curve; as a rule, active = well fitted inhibition curve with a large enough effect; inconclusive = small, poorly fitted or top-dose-only effect; inactive = no such curve, though single readings can be large or run the other way.

The target in this experiment is N-terminal Xaa-Pro-Lys N-methyltransferase 1 (Homo sapiens) (UniProt Q9BV86). Description: qHTS Assay for Inhibitors of N-terminal methyltransferase 1 (NTMT1): MTaseGlo Assay Confirmatory Screen, Round 1. In short, it runs like this:
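Luminescence from MTase-Glo conversion of SAH to ATP measured activity after a 30 min RT reaction with 1 µM SPKRIA substrate, 100 µM SAM and 125 nM enzyme. Normalization used no-enzyme and DMSO controls, followed by Hill fitting.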
Potency is the fitted concentration of half-maximal effect.

Chain of N-terminal Xaa-Pro-Lys N-methyltransferase 1 (Homo sapiens) (Q9BV86 whole entry, looked up): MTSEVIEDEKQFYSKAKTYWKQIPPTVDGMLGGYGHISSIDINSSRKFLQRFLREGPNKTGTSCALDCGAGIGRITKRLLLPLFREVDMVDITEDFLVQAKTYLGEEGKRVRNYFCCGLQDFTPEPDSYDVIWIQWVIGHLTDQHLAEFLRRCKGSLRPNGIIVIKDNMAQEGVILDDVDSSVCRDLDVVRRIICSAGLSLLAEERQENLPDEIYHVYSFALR

Take `COc1cc2c(NC3CCN(C)CC3)nc(N3CCN(C)CC3)nc2cc1OCCCN(C)C`: the Potency result was “inactive”.

With `Nc1nc(Cl)nc2c1ncn2[C@@H]1O[C@H](CO)C(O)[C@H]1O` (some centres not stated), the Potency result is “inactive”.

In the case of `Nc1ccc(CCNc2ncnc3c2ncn3C2OC(CO)C(O)C2O)cc1` (configuration not stated), the Potency result is “inactive”.

Turning to `Nc1ncnc2c1ncn2[C@@H]1O[C@H](C(=O)NC2CC2)[C@@H](O)[C@H]1O`, the Potency entry was “inactive”.

`Nc1ncnc2c1nc(Br)n2C1OC(CO)C(O)C1O` (configuration not stated): the Potency result was “inactive”.

For `COc1cc2c(NC3CCN(C(C)C)CC3)nc(N3CCC(F)(F)CC3)nc2cc1OCCCN1CCCC1`, the Potency result was “inactive”.

Regarding `CCNc1nc(N2CCCN(C)CC2)nc2cc(OC)c(OC)cc12`, the Potency entry is “inactive”.

As to `COc1cc2c(NC3CCN(C(C)C)CC3)nc(N3CCCN(C)CC3)nc2cc1OCCCN(C)C`, the Potency result was “inactive”.

Consider `COC1C(CO)OC(n2cnc3c(=O)[nH]cnc32)C1O` (configuration not stated), for which the Potency entry is “inactive”.

As to `C=CCNc1nc(NC2CCN(C)CC2)c2cc(OC)c(OC)cc2n1`, the Potency result is “inactive”.

As to `COc1cc2c(NC3CCN(C)CC3)nc(N3CCCN(C)CC3)nc2cc1OCCCN1CCOCC1`, the Potency entry was “inactive”.

For `CCN(CC)c1nc(NC2CCN(C)CC2)c2cc(OC)c(OC)cc2n1`, the Potency result was “inactive”.

For `OC[C@H]1O[C@@H](n2cnc3c(NC4CCCCC4)ncnc32)[C@H](O)[C@@H]1O`, the Potency entry is “inactive”.

Take `COc1cc2c(NC3CCN(C(C)C)CC3)nc(N3CCCN(C(C)C)CC3)nc2cc1OCCCN1CCCCC1`: the Potency result was “inactive”.

With `OC[C@H]1O[C@@H](n2cnc3c(NCc4ccccc4)ncnc32)[C@H](O)[C@@H]1O`, the Potency result was “inactive”.

Take `Nc1ncnc2c1ncn2[C@@H]1O[C@H](CO)[C@@H](O)[C@@H]1O`: the Potency entry is “inactive”.

Take `COc1cc2c(NC3CCN(C)CC3)nc(N3CCCN(C)CC3)nc2cc1OCCN(C)C`: the Potency result was “inactive”.

Turning to `Nc1ncnc2c1ncn2C1C[C@H](O)[C@@H](CO)O1` (some centres not stated), the Potency result is “inactive”.

For `Nc1nc(=S)c2ncn([C@H]3O[C@@H](CO)[C@@H](O)[C@@H]3O)c2[nH]1`, the Potency entry is “inactive”.

Consider `COc1cc2c(NC3CCN(C(C)C)CC3)nc(N3CCC(N4CCCC4)CC3)nc2cc1OCCCN1CCCCC1`, for which the Potency result was “inactive”.

For the compound `Nc1ncnc2c1ncn2[C@H]1O[C@@H](CNS(=O)(=O)NC(=O)c2cccc(-c3noc(-c4ccccc4F)n3)c2)[C@H](O)[C@@H]1O`, the Potency is 1.93 µM (active).

On to `Nc1nc2c([nH]c(=O)n2[C@@H]2O[C@H](CO)[C@@H](O)[C@H]2O)c(=O)[nH]1`, for which the activity change, negative = inhibition was -0.0532% [at 6.33 µM].

With `COc1cc2c(NC3CCN(C(C)C)CC3)nc(N3CCCN(C)CC3)nc2cc1OCCOCCN1CCCC1`, the Potency entry is “inactive”.

As for `Nc1ncnc2c1ncn2[C@H]1O[C@H](CO)[C@@H](O)[C@@H]1O`, the Potency entry was “inactive”.

In the case of `Nc1nc(Cl)nc2c1ncn2[C@@H]1O[C@H](COP(=O)(O)OP(=O)(O)OP(=O)(O)O)[C@@H](O)[C@H]1O`, the Potency entry was “inactive”.

As to `COc1cc2nc(N3CCOCC3)nc(NC3CCN(Cc4ccccc4)CC3)c2cc1OC`, the Potency result is “inactive”.

With `Nc1ncnc2c1ncn2[C@@H]1O[C@H](COP(=O)(O)OP(=O)(O)CP(=O)(O)O)[C@@H](O)[C@H]1O`, the Potency result was “inactive”.

For `OCC1OC(n2cnc3c(NO)ncnc32)C(O)C1O` (configuration not stated), the Potency entry was “inactive”.

Take `CCC(CC)n1ccc2c(C(=O)NCc3c(C)cc(C)[nH]c3=O)cc(C#N)cc21`: the Potency entry was “inactive”.

`Nc1ncnc2c1nc(Br)n2C1CC(O)C(CO)O1` (configuration not stated): the Potency entry was “inactive”.

As to `NCCNC(=O)Cc1ccc(NC(=O)Cc2ccc(Nc3ncnc4c3ncn4[C@@H]3O[C@H](CO)[C@@H](O)[C@H]3O)cc2)cc1`, the Potency result was “inactive”.

As for `CNC(=O)c1cnn(-c2nc(N)c3ncn([C@@H]4O[C@H](CO)[C@@H](O)[C@H]4O)c3n2)c1`, the Potency result was “inactive”.

Consider `Nc1ncnc2c1ncn2[C@@H]1O[C@H](COP(=O)(O)O)[C@@H](O)[C@@H]1O`, for which the Potency result was “inactive”.

Take `COc1cc2nc(N3CCCN(C)CC3)nc(N(C)C)c2cc1OC`: the Potency result is “inactive”.

Take `OC[C@H]1O[C@H](n2cnc3c(N[C@H]4CCC[C@@H]4O)ncnc32)[C@H](O)[C@@H]1O`: the Potency result is “inactive”.

Regarding `CCN(c1cc(-c2ccc(CN3CCOCC3)cc2)cc(C(=O)NCc2c(C)cc(C)[nH]c2=O)c1C)C1CCOCC1`, the Potency result was “inactive”.

In the case of `COc1cc2c(NC3CCN(C)CC3)nc(N3CCCN(C)CC3)nc2cc1OCCCN(C)C`, the Potency entry was “inactive”.
